Screening results as filed in PubChem BioAssay.
L3MBTL1 inh: blocks human L3MBTL1; AID 485360; hit rate 0.66% among 230,000; Potency, µM (top dose mostly 57.1 µM), hits mostly inhibitors; AlphaScreen L3MBTL1–H3K9me1 peptide binding; Q9Y468; note: nearly all actives have a fitted effect of over 60% in size
Target sequence (Q9Y468 whole entry, looked up): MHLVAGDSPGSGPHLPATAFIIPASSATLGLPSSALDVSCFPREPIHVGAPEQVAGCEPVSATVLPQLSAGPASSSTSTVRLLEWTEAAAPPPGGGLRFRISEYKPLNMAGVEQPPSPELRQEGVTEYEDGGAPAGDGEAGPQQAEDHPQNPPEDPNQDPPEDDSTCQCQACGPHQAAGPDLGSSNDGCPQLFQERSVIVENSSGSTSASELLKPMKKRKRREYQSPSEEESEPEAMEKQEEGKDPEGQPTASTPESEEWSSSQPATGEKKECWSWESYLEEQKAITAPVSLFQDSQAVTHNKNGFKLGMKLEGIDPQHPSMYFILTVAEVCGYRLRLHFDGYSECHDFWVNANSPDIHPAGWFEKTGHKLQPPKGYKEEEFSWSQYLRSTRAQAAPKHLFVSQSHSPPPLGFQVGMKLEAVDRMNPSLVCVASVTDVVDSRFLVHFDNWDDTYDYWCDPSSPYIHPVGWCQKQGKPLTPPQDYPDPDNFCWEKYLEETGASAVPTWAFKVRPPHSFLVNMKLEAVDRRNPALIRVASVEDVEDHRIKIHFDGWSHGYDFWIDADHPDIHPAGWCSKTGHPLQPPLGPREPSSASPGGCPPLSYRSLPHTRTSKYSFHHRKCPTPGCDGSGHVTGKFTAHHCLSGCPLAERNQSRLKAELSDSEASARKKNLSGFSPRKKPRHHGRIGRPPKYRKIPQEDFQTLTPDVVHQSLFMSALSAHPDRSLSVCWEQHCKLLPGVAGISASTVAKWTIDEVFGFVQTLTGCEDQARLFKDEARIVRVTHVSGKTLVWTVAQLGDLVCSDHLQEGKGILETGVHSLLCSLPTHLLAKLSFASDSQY
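AlphaScreen proximity signal between nickel-chelate acceptor and streptavidin donor beads (final 10 ug/mL) reports binding of 50 nM L3MBTL1 to 75 nM biotin-H3 K9me1 peptide; complex incubated with compounds 30 min at room temperature; cefsulodin titration as control.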
BAZ2B inh: inhibitors of human BAZ2B bromodomain | AlphaScreen BAZ2B-H3K14Ac peptide displacement | Potency, µM (series often up to 114 µM), actives largely listed as inhibitors | Q9UIF8 | hit rate 4.4% among 360,000 | AID 504333; note: nearly all actives have a fitted effect of over 60% in size
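Complex of BAZ2B and biotin-H3K14Ac (50 nM apiece) forms over 30 min at RT, then faces library compounds up to 110 uM for another 30 min; AlphaScreen beads added, 20 min dark incubation, luminescence read.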
HP1b chromo inh: inhibitors of HP1-beta chromodomain binding to methylated histone tails | AlphaScreen HP1-beta / biotin-H3K9me3 peptide binding | Potency, µM (highest dose often 114 µM), actives largely listed as inhibitors | hit rate 0.56% among 390,000 | AID 540317; note: nearly all actives have a fitted effect of over 70% in size
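HP1-beta protein (50 nM final) preincubated 30 min at room temperature with biotinylated H3(1-18)K9me3 peptide (50 nM) in PBS pH 7.4, 0.01% Tween-20, then compound added for 30 min. AlphaScreen streptavidin donor/nickel chelate acceptor beads (10 ug/mL final), 30 min dark, luminescence read.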
GLS inh: glutaminase GLS (human) inhibition; AID 624170; O94925; Potency, µM (titrated, usually from 45.5 µM), hits mostly inhibitors; hit rate 0.21% among 410,000; GLS enzymatic activity, qHTS titration
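hKGA; 45 mM KH2PO4 pH 8.2 + 0.02% Tween-20; cpd via pin tool; 1 mM Gln soln; GluOx/HRP/Amplex Red; RT 30 min; fluor. t0 & final.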
G9a inh: blocks human histone lysine methyltransferase G9a; hit rate 8.8% among 350,000; Potency, µM (highest dose often 102 µM), actives largely listed as inhibitors; Q96KQ7; G9a H3K9 monomethylation, AlphaScreen, 2 h; note: nearly all actives have a fitted effect of over 75% in size
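Using a bead-based AlphaScreen, monomethylated H3K9 product from 2 h room-temperature reactions (G9a 20 nM, peptide 500 nM, SAM 20 uM) was detected with 0.5 ug/mL rabbit anti-H3K9me1 antibody.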
JMJD2A Tudor: inhibitors of human JMJD2A Tudor domain; O75164; AlphaScreen JMJD2A-Tudor / H3K4me3 peptide binding; Potency, µM (series often up to 114 µM), actives largely listed as inhibitors; hit rate 4.4% among 390,000; note: nearly all actives have a fitted effect of over 50% in size
Each line names hits and unclear results; the compound was inactive in the other large screens; ! = a repeat was not active. Compounds with a hit are over-represented: about 10% of the library has one in this group of screens. Calls come from the whole dose curve; as a rule, active = well fitted curve in the direction sought with a large enough effect; inconclusive = small, poorly fitted or top-dose-only effect, or another doubt; inactive = no such curve, though single readings can be large; an effect the other way counts as inactive or inconclusive.

CCN(CC)CCNC(=O)c1[nH]c2ccccc2c1Sc1ccc(Cl)cc1	none (no result: L3MBTL1 inh)
O=C(CCN1C(=O)/C(=C/c2ccccc2Cl)SC1=S)Nc1cccnc1	BAZ2B inh inconclusive (no result: L3MBTL1 inh)
CCN(CC)c1ccc(NC(=O)CN2C(=O)CC(C)(C)S(=O)(=O)c3ccccc32)c(C)c1	G9a inh 8.9µM
CCOC(=O)c1c(C)[nH]c(C)c1C(=O)CSc1nnc(-c2ccncc2)n1Cc1ccccc1	BAZ2B inh inconclusive, G9a inh 56µM (no result: L3MBTL1 inh)
O=C1CCCc2cc(S(=O)(=O)NCC3CCC(C(=O)Nc4ccccc4F)CC3)ccc2N1 (stereo not given)	none (no result: L3MBTL1 inh)
CCOC(=O)C1(CCOc2ccccc2)CCN(Cc2ccc(O)c(OCC)c2)CC1	G9a inh 79.4µM, JMJD2A Tudor inconclusive
Cc1cc(C)c2nc(SC(C)C(=O)NCC(=O)Nc3ccc(F)c(F)c3F)cc(C)c2c1 (stereo not given)	G9a inh 18µM
O=[N+]([O-])c1ccc(C[n+]2cccc3ccccc32)cc1	G9a inh 14µM
Cc1cccc(C(=O)NCc2ccco2)c1	BAZ2B inh inconclusive, JMJD2A Tudor inconclusive
CCCN1C(=O)/C(=C\c2nc3ccccc3c(=O)[nH]2)c2ccccc21	BAZ2B inh inconclusive, G9a inh 31.6µM
CC(=O)OCCCCCCCCCCC[N+]1(C)CCCCC1	G9a inh 45µM
CC(C)n1c(=O)c2c(O)cc(=O)oc2c2ccccc21	JMJD2A Tudor 50µM
O=C(Nc1ccc(Nc2ccccc2)cc1)Nc1ccccc1Cl	BAZ2B inh 20µM, HP1b chromo inh inconclusive, G9a inh 7.94µM, JMJD2A Tudor inconclusive
CSc1ccccc1NC(=O)C1CCCO1 (stereo not given)	G9a inh 16µM
Cc1nnc(SCC(=O)N(CC(C)C)C2CCS(=O)(=O)C2)s1 (stereo not given)	G9a inh inconclusive
Cc1cc(C)n(-c2cccc3cccnc23)n1	none
Cc1cccc(-c2n[nH]c(=S)n2/N=C/c2cccs2)c1	G9a inh 0.71µM, JMJD2A Tudor 22µM
CCN(CC)S(=O)(=O)c1cccc(-c2n[nH]c(=S)n2C(C)COC)c1 (stereo not given)	G9a inh 10µM, JMJD2A Tudor 3.5µM (no result: L3MBTL1 inh)
N/C(=N\N=C\c1ccc(Cl)cc1)N/N=C/c1ccc(Cl)cc1	none (no result: L3MBTL1 inh, BAZ2B inh, HP1b chromo inh, JMJD2A Tudor)
Cc1nnc(N/N=C/c2ccc([N+](=O)[O-])cc2)n1N	L3MBTL1 inh inconclusive, BAZ2B inh inconclusive, GLS inh inconclusive
COc1cc(CNC(=O)c2sc3ncccc3c2-n2cccc2)cc(OC)c1OC	none (no result: L3MBTL1 inh)
Cc1cccc(NC(=O)CN(C)S(=O)(=O)c2ccc3c(c2)CCC(=O)N3)c1C	none (no result: L3MBTL1 inh)
CC(=O)N(CC1CCCO1)c1nnc(-c2ccccn2)s1 (stereo not given)	BAZ2B inh 50.1µM, G9a inh 56.2µM
O=C1C(Nc2ccccc2)=C(N2CCCCC2)C(=O)c2ccccc21	BAZ2B inh 25µM, HP1b chromo inh inconclusive, JMJD2A Tudor 40µM
COc1ccc(Br)c(C(=O)Nc2cc3c(cc2N2CCOCC2)n(C)c(=O)n3C)c1	BAZ2B inh 79µM (no result: L3MBTL1 inh)
CCN(CCCNC(=O)c1cc(Nc2ccccc2OC)nc2ccccc12)c1cccc(C)c1	none (no result: L3MBTL1 inh, BAZ2B inh)
CCN(CC)S(=O)(=O)c1ccc2c(c1)nc(SCc1nc3ccsc3c(=O)[nH]1)n2CC	GLS inh inconclusive, G9a inh 35.5µM
O=C(O)c1ccccc1-c1ccccc1C(=O)NCc1ccco1	G9a inh 50µM
CC(Sc1nc(N)cc(N)n1)C(=O)NCC1CCCO1 (stereo not given)	none
CCc1cc2c(=O)c(-c3nc4ccccc4n3C)coc2c(CN2CCCCC2)c1O	none (no result: L3MBTL1 inh)
